Results on 28 compounds are retold here after PubChem BioAssay (NCATS).

Records with an inconclusive call do not appear. The source made the active and inactive calls. Calls come from the whole dose curve; as a rule, active = well fitted cell-killing curve with a large enough effect; inconclusive = small, poorly fitted or top-dose-only effect, or effect the other way; inactive = flat fitted curve, though single readings scatter.
% is set by controls: 0 for no effect and ±100 for the full control effect.

In the test the test system is Hek293T. In words: Primary qHTS to identify gynecologic anti-cancer compounds using libraries of approved drugs and bioactive compounds (AID 1345084). Note: nearly all actives have a fitted effect of over 55% in size. The conditions noted are these: Gynecologic cancer cell panel viability, ATPlite luminescence, 48 h, control line for the selectivity index; series mostly up to 57.5 µM; activity change, negative = cytotoxicity: at the top concentration. In outline: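 Cytotoxicity screen measuring ATP content by luciferase luminescence. Each compound is applied at five concentrations for 48 h at 37 C with 5% CO2.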
In general terms: qHTS replaces the single test concentration by a dilution series.
For the compound `CO/N=C(/C(=O)N[C@@H]1C(=O)N2C(C(=O)O)=C(Cn3ccc(=N)n3CCO)CS[C@H]12)c1csc(N)n1`, the “activity change, negative = cytotoxicity” value was 5.89% (inactive). Next, `CC(C)=CCC[C@](C)(O)[C@H]1CC[C@]2(C)[C@@H]1[C@H](O)CC1[C@@]3(C)CC[C@H](O)C(C)(C)[C@@H]3[C@@H](O[C@@H]3O[C@H](CO)[C@@H](O)[C@H](O)[C@H]3O[C@@H]3O[C@H](CO)[C@@H](O)[C@H](O)[C@H]3O)C[C@]12C` (stereo partly drawn): 5.21% [at 25.3 µM] (inactive); `C[C@@H]1O[C@@H](O[C@H]2[C@H](OC(=O)[C@]34CCC(C)(C)C[C@H]3C3=CCC5[C@@]6(C)C[C@H](O)[C@H](O[C@@H]7O[C@H](CO)[C@@H](O)[C@H](O)[C@H]7O)[C@@](C)(CO)C6[C@H](O)C[C@@]5(C)[C@]3(C)CC4)OC[C@H](O)[C@@H]2O)[C@H](O)[C@H](O)[C@H]1O[C@@H]1OC[C@@H](O)[C@H](O[C@@H]2OC[C@](O)(CO)[C@H]2O)[C@H]1O` (stereo partly drawn): 3.42% [at 6.55 µM] (inactive); `CC(=O)OC1C(O)CC2(C)C(CCC(C)C23Cc2c(O)cc(CO)c(C=O)c2O3)C1(C)C` (stereo not drawn): 6.14% [at 25.3 µM] (inactive). Next, `C/C(=C\CCC(C)CCO)C(=O)OC1(C)CCC2C(C(=O)O)=COC(OC3OC(CO)C(O)C(O)C3O)C21` (stereo not drawn): -29.8% [at 25.3 µM] (inactive); `CC1(C)CCCC2(C)C(C(=O)O)=CCC12` (stereo not drawn): -0.106% (inactive). Next, `CCC(C)/C=C(C)/C=C/c1cc2c(cn1)C(=O)C(C)(OC(C)=O)C(O)=C2Cl` (stereo not drawn): -10.1% [at 38.5 µM] (inactive); `O=S(=O)(Nc1ccccn1)c1ccc(N=Cc2c(O)[nH]c3ccc4ncsc4c23)cc1`: 20.8% [at 11.6 µM] (inactive).

For the compound `CC(O)/C=C/C1(O)C(C)C(O[C@@H]2O[C@H](CO)[C@@H](O)[C@H](O)[C@H]2O)C(O)CC1(C)C` (stereo partly drawn), the “activity change, negative = cytotoxicity” value was -1.95% [at 25.3 µM] (inactive). The value for `C[C@@H]1O[C@@H](O[C@H]2[C@H](OC(=O)[C@]34CCC(C)(C)C[C@H]3C3=CCC5[C@@]6(C)CC[C@H](O[C@@H]7O[C@H](C(=O)O)[C@@H](O)[C@H](O)[C@H]7O[C@@H]7O[C@H](CO)[C@H](O)[C@H](O)[C@H]7O)[C@@](C)(C=O)C6CC[C@@]5(C)[C@]3(C)C[C@H]4O)O[C@H](C)[C@H](O[C@@H]3O[C@H](C)[C@H](O)[C@H](O)[C@H]3O)[C@@H]2O)[C@H](O)[C@H](O)[C@H]1O[C@@H]1OC[C@@H](O)[C@H](O[C@@H]2O[C@H](CO)[C@@H](O)[C@H](O)[C@H]2O)[C@H]1O` (stereo partly drawn) was 8.68% [at 6.55 µM] (inactive); that for `COC(=O)C12CCC(C)C(C)C1C1=CCC3C4(C)CCC(OC(C)=O)C(C)(C)C4CCC3(C)C1(C)CC2` (stereo not drawn) was -0.578% [at 25.3 µM] (inactive); that for `C=C1C(=O)O[C@H](CCC)[C@H]1C(=O)O` was -5.44% (inactive). Take `CCOc1cc(CC(=O)NC(CC(C)C)c2ccccc2N2CCCCC2)ccc1C(=O)O` (stereo not drawn): the “activity change, negative = cytotoxicity” value is 5.99% (inactive). Next, `COC1=CC(=O)CC(C)C12Oc1cc(OC)cc(O)c1C2=O` (stereo not drawn): -9.9% (inactive); `O=C1CCC(=O)N(O)CCCCCNC(=O)CCC(=O)N(O)CCOCCNC(=O)CCC(=O)N(O)CCCCCN1`: -6.59% [at 25.3 µM] (inactive). Turning to `CCc1ccc(Cc2ccc3c(c2)[C@]2(OC3)O[C@H](CO)[C@@H](O)[C@H](O)[C@H]2O)cc1`, the “activity change, negative = cytotoxicity” value was 0.647% (inactive). With `C=C(C(=O)O)C1CCC2(C)CCC(O)C(=C)C2C1` (stereo not drawn), the “activity change, negative = cytotoxicity” value was 0.727% (inactive). The value for `C=C(C)C1CCC2(C(=O)O[C@@H]3O[C@H](CO[C@@H]4O[C@H](CO)[C@@H](O)[C@H](O)[C@H]4O)[C@@H](O)[C@H](O[C@@H]4O[C@@H](C)[C@H](O)[C@@H](O)[C@H]4O)[C@H]3O)CCC3(C(=O)O)C(CCC4C5(C)CCC(O)C(C)(C)C5CCC43C)C12` (stereo partly drawn) was -3.68% [at 11.6 µM] (inactive); that for `CC(NC(=O)C(O)C(C)C)C(=O)NC1C(=O)N(C)CCc2ccccc21` (stereo not drawn) was -5.22% (inactive). Next, `CNC(C)C(=O)NC(C(=O)N1CCCC1c1nc(C(=O)c2ccc(F)cc2)cs1)C1CCCCC1` (stereo not drawn): -19.6% (inactive); `CC(=O)O[C@@H]1[C@H](O)[C@@H](O[C@@H]2O[C@@H](C)[C@H](O[C@@H]3OC[C@@H](O)[C@H](O[C@@H]4OC[C@@H](O)[C@H](O)[C@H]4O)[C@H]3O)[C@@H](O[C@@H]3O[C@H](CO)[C@@H](O)[C@H](O)[C@H]3O)[C@H]2O)[C@H](OC(=O)[C@]23CCC(C)(C)C[C@H]2C2=CCC4[C@@]5(C)CC[C@H](O[C@@H]6O[C@H](C(=O)O)[C@@H](O)[C@H](O[C@@H]7OC[C@@H](O)[C@H](O)[C@H]7O)[C@H]6O[C@@H]6O[C@H](CO)[C@H](O)[C@H](O)[C@H]6O)[C@@](C)(C=O)C5CC[C@@]4(C)[C@]2(C)CC3)O[C@@H]1C` (stereo partly drawn): -2.1% [at 6.55 µM] (inactive); `CCN(Cc1cccnc1)C(=O)CN(c1ccc(OC)nc1)S(=O)(=O)c1ccccc1C`: 3.8% (inactive).

For `COc1ccc(CN2C(=O)C(=O)c3cc(S(=O)(=O)N4CCC[C@H]4COc4cccnc4)ccc32)cc1`, the “activity change, negative = cytotoxicity” value is 9.1% (inactive). The value for `CC1=CC(=O)[C@]2(O[C@@H]3O[C@@H](C)[C@H](O)[C@@H](O)[C@H]3OC(=O)/C=C/c3ccccc3)C=CO[C@@H](O[C@@H]3O[C@H](CO)[C@@H](O)[C@H](O)[C@H]3O)[C@H]12` was -21.5% [at 25.3 µM] (inactive); that for `O=C(O)c1ccccc1NC(=O)N1CCC(c2ccccc2C(F)(F)F)CC1` was 0.412% (inactive); that for `Nc1nc2c(ncn2[C@@H]2O[C@H](CO)[C@@H](O)[C@H]2O)c(=O)[nH]1` was 3.63% (inactive). The value for `C/C1=C\C[C@]2(C)C(=O)C(O)=C([C@H](C)CO)[C@H]2C/C=C(\C)[C@@H](O)CC/C(C)=C/CC1` was 10.9% [at 38.5 µM] (inactive); that for `C[C@]12C[C@@H](O)[C@@H]3C[C@@]1(O[C@@H]1O[C@H](CO)[C@@H](O)[C@H](O)[C@H]1O)[C@]3(COC(=O)c1ccccc1)C(=O)O2` was 4.66% [at 25.3 µM] (inactive).
